The target in experiment [1] is Ribosomal protein S6 kinase alpha-1 (Homo sapiens) (UniProt Q15418). The settings on record: at 1 µM.
Experiment [2] has the same target. The settings on record: at 10 µM.
Experiment [3] concerns the target Ribosomal protein S6 kinase alpha-3 (Homo sapiens) (UniProt P51812). The following applies: at 1 µM.
Experiment [4] has the same target. The following applies: at 10 µM.
In experiment [5] the target is Ribosomal protein S6 kinase alpha-2 (Homo sapiens) (UniProt Q15349). The settings on record: at 1 µM.
For experiment [6] the target is unchanged. The settings on record: at 10 µM.
Experiment [7] deals with Ribosomal protein S6 kinase alpha-6 (Homo sapiens) (UniProt Q9UK32). The following applies: at 1 µM.
Experiment [8] has the same target. The following applies: at 10 µM.
In experiment [9] the target is Mitogen-activated protein kinase 14 (Homo sapiens) (UniProt Q16539). The following applies: at 1 µM.
Experiment [10] shares this target. The settings on record: at 10 µM.

Molecules are shown by their SMILES.

Sequence of Ribosomal protein S6 kinase alpha-6 (Homo sapiens) (Q9UK32 whole entry): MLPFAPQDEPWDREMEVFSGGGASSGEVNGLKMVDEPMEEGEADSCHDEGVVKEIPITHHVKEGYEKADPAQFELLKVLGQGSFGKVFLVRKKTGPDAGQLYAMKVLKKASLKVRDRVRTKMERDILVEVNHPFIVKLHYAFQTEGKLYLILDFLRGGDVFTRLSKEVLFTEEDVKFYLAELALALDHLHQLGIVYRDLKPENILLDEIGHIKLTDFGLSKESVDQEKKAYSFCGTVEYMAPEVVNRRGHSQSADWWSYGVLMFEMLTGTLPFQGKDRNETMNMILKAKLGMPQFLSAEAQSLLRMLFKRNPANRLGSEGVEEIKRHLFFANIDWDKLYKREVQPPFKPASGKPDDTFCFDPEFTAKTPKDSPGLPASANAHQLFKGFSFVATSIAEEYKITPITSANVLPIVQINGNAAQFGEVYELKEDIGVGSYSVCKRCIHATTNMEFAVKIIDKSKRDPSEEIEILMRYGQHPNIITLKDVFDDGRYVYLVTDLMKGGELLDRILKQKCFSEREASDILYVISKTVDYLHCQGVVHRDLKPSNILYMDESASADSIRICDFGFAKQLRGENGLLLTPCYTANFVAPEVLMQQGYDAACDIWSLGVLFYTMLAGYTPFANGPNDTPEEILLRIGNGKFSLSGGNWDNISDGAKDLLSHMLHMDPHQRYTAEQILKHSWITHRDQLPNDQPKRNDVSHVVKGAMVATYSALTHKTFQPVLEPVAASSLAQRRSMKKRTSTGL
Sequence of Ribosomal protein S6 kinase alpha-3 (Homo sapiens) (P51812 whole entry): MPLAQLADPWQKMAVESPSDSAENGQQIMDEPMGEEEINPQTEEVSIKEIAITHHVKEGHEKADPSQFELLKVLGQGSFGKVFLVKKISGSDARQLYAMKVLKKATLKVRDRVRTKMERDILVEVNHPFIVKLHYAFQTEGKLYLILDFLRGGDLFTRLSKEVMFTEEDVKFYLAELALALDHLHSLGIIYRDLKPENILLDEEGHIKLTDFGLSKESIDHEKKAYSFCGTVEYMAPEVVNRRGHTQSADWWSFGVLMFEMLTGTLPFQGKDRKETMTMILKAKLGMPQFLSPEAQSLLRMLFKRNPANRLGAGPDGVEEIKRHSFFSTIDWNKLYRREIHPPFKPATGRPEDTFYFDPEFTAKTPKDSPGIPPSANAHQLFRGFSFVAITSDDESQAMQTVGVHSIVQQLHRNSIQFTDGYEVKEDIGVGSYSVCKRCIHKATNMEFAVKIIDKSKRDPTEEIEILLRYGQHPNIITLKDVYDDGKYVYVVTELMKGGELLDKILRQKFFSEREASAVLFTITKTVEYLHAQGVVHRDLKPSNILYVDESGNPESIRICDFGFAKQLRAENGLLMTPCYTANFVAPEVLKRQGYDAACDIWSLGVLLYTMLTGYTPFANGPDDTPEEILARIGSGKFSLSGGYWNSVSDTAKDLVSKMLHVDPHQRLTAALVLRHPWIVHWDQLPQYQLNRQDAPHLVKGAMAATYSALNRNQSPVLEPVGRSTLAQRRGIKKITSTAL
Sequence of Ribosomal protein S6 kinase alpha-2 (Homo sapiens) (Q15349 whole entry): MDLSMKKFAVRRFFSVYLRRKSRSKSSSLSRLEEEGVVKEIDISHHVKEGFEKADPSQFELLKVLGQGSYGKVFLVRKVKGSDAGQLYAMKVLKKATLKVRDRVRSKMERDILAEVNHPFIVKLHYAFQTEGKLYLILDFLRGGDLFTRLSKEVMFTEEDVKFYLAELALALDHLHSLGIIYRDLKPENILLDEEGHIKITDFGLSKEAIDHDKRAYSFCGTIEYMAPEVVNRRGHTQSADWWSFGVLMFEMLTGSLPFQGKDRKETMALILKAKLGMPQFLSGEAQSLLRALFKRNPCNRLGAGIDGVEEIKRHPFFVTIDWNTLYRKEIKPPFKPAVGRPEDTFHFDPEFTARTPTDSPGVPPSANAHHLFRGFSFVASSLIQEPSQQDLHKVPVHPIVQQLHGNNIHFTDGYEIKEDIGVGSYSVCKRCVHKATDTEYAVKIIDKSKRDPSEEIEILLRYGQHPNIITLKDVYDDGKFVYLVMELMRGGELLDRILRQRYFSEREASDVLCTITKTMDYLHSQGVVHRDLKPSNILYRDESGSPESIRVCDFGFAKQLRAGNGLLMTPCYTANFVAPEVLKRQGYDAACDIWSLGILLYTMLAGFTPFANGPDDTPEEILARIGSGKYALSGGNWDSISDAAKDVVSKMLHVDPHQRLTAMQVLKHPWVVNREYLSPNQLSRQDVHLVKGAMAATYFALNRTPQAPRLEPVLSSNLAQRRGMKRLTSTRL
Sequence of Mitogen-activated protein kinase 14 (Homo sapiens) (Q16539 whole entry): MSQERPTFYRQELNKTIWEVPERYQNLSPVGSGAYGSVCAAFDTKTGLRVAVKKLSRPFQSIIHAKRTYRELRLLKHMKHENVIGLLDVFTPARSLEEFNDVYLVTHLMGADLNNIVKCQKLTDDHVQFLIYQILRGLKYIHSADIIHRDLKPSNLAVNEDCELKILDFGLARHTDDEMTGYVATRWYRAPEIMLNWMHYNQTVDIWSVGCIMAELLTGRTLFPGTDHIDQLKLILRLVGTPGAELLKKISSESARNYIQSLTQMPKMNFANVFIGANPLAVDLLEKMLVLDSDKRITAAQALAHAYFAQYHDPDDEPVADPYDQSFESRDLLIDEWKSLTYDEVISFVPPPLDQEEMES
Sequence of Ribosomal protein S6 kinase alpha-1 (Homo sapiens) (Q15418 whole entry): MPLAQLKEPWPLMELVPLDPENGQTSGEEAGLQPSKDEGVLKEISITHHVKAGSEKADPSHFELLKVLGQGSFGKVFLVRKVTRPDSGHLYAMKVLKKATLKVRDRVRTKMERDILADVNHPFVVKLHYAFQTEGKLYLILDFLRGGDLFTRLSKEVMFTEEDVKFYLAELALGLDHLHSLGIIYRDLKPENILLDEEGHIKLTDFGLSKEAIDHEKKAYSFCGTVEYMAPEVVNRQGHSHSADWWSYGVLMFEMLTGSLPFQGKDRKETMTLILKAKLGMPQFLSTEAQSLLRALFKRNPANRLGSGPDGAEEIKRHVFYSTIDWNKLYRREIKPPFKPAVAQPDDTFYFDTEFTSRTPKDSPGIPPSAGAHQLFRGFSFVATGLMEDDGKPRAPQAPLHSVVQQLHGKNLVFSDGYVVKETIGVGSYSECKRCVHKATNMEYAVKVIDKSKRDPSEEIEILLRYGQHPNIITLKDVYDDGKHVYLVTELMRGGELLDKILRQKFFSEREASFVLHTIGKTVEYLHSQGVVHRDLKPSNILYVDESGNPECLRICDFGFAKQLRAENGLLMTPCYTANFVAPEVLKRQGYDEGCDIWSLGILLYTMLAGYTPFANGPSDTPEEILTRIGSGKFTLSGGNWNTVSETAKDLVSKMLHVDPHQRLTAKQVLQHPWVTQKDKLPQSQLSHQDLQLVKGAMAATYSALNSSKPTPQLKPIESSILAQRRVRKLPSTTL

Consider `COc1cc2ncnc(Nc3ccc(O)c(Br)c3)c2cc1OC`, for which the residual activity in experiment [1] was determined as 92%; in [2], 45%; in experiment [3] it was 39%; in experiment [4] it was 12%; in [5] it was 44%; in experiment [6], 7%. Also, the residual activity in [7] was 69%; in experiment [8], 18%; in experiment [9] it was 51%; in experiment [10], 14%.

In the case of `Cc1ccc(NC2=CC(=O)c3sc(C)nc3C2=O)cc1`, the residual activity in [1] came to 104%; in [2], 78%; in experiment [3] it was 117%; in experiment [4], 123%; in [5], 101%; in experiment [6], 102%. Further, the residual activity in experiment [7] was found to be 72%; in experiment [8], 111%; in [9], 97%; in [10], 93%.

On to `O=C(Nc1cccc(Nc2nccc(Nc3cccc(C(F)(F)F)c3)n2)c1)C1CC1`, for which the residual activity in experiment [1] is 78%; in experiment [2], 36%; in experiment [3], 45%; in [4] it was 27%; in [5] it was 106%; in [6], 62%. For the same molecule, the residual activity in experiment [7] turned out to be 96%; in experiment [8] it was 128%; in [9], 79%; in [10] it was 59%.

On to `N#CCCc1ccc2c(c1)-c1[nH]c3ccc([N+](=O)[O-])cc3c1CC(=O)N2`, for which the residual activity was determined as 45% in experiment [1]; 24% in experiment [2]; 9% in experiment [3]; 3% in experiment [4]; 8% in experiment [5]; 1% in experiment [6]. Also, the residual activity in experiment [7] came out at 16%; in experiment [8] it was 5%.

On to `Ic1cccc(CSc2nnc(-c3ccncc3)o2)c1`, for which the residual activity is 55% in experiment [1]; 46% in experiment [2]; 39% in experiment [3]; 28% in experiment [4]; 30% in experiment [5]; 24% in [6]. In addition, the residual activity in experiment [7] turned out to be 97%; in experiment [8] it was 100%; in experiment [9], 90%; in [10], 79%.

`Cc1cc2ncc(-c3ccccc3)nc2cc1C`: the residual activity in [1] stood at 95%; in experiment [2], 86%; in [3], 50%; in experiment [4], 40%; in experiment [5] it was 110%; in experiment [6], 101%. Further, the residual activity in [7] was found to be 97%; in experiment [8], 100%; in experiment [9], 85%; in experiment [10], 82%.

For `CCN(CC)CCCCN1c2ccccc2Oc2ccc(Cl)cc21`, the residual activity came to 110% in experiment [1]; 117% in experiment [2]; 67% in experiment [3]; 64% in experiment [4]; 109% in experiment [5]; 90% in [6]. Besides, the residual activity worked out at 118% in experiment [7], 104% in experiment [8], 93% in experiment [9] and 84% in experiment [10].

On to `O=C1c2ccccc2-[n+]2ccc3c([nH]c4ccccc43)c21`, for which the residual activity in [1] amounted to 97%; in [2], 116%; in experiment [3], 55%; in experiment [4] it was 50%; in experiment [5], 101%; in [6], 90%. The residual activity in [7] was determined as 95%; in [8], 102%; in experiment [9], 87%; in experiment [10] it was 85%.

On to `O=C(O)c1ccc2c3c1cccc3c(=O)n1c3ccccc3nc21`, for which the residual activity was 103% in [1]; 79% in experiment [2]; 51% in [3]; 37% in [4]; 90% in experiment [5]; 55% in [6]. Also, the residual activity in [7] was 81%; in [8] it was 73%; in experiment [9], 95%; in [10] it was 94%.

On to `Oc1ccc(-c2nc(-c3ccc(F)cc3)c(-c3ccncc3)[nH]2)cc1`, for which the residual activity in [1] stood at 117%; in [2], 83%; in experiment [3] it was 55%; in [4], 45%; in [5], 105%; in [6], 68%. Besides, the figures for the residual activity in experiment [7] and in experiment [8] were 88% and 92%, respectively.

Regarding `COc1ccc(S(=O)(=O)N(CCO)c2ccccc2CN(C)C/C=C/c2ccc(Cl)cc2)cc1`, the residual activity in [1] was 119%; in [2], 103%; in experiment [3], 60%; in experiment [4], 61%; in [5], 106%; in experiment [6], 92%. In addition, the residual activity in experiment [7] turned out to be 108%; in experiment [8] it was 90%; in experiment [9], 93%; in [10], 96%.

Consider `O=C1NC(=O)c2c1c1c3ccccc3[nH]c1c1[nH]c3cc(Br)ccc3c21`, for which the residual activity in [1] came to 63%; in [2], 49%; in experiment [3], 49%; in experiment [4] it was 43%; in experiment [5] it was 44%; in [6] it was 32%. Further, the residual activity came to 83% in experiment [7], 82% in experiment [8], 93% in experiment [9] and 85% in experiment [10].

Consider `CO[C@@H]1[C@H](N(C)C(=O)c2ccccc2)C[C@H]2O[C@]1(C)n1c3ccccc3c3c4c(c5c6ccccc6n2c5c31)C(=O)NC4`, for which the residual activity in experiment [1] is 0%; in experiment [2], 1%; in experiment [3], 1%; in [4], 0%; in [5], 1%; in [6], 0%. The residual activity amounted to 0% in experiment [7], 3% in experiment [8], 71% in [9] and 78% in [10].

For `CO[C@H]1C[C@@H]2CC[C@@H](C)[C@@](O)(O2)C(=O)C(=O)N2CCCC[C@H]2C(=O)O[C@H]([C@H](C)C[C@@H]2CC[C@@H](O)[C@H](OC)C2)CC(=O)[C@H](C)/C=C(\C)[C@@H](O)[C@@H](OC)C(=O)[C@H](C)C[C@H](C)/C=C/C=C/C=C/1C`, the residual activity stood at 110% in experiment [1]; 112% in [2]; 44% in experiment [3]; 55% in experiment [4]; 102% in [5]; 90% in [6]. The residual activity in [7] worked out at 105%; in experiment [8], 112%; in experiment [9], 72%; in experiment [10], 83%.

Turning to `COc1cccc(-c2cc(=O)c3ccccc3o2)c1N`, the residual activity in [1] was 91%; in [2], 81%; in experiment [3] it was 118%; in experiment [4], 106%; in experiment [5], 102%; in [6] it was 101%. Also, the residual activity in experiment [7] was 92%; in [8] it was 133%; in experiment [9], 86%; in [10], 94%.

Regarding `N#Cc1cnc2cnc(NCc3cccnc3)cc2c1Nc1ccc(F)c(Cl)c1`, the residual activity in experiment [1] is 2%; in experiment [2] it was 1%; in experiment [3], 0%; in [4], -1%; in experiment [5], 0%; in experiment [6], 0%. Moreover, the residual activity in experiment [7] amounted to 97%; in experiment [8], 93%; in experiment [9], 87%; in [10], 89%.

For `O=C1Nc2ccc(Br)cc2/C1=C\c1cc2c([nH]1)CCCC2`, the residual activity in experiment [1] turned out to be 84%; in experiment [2], 81%; in experiment [3], 45%; in experiment [4], 37%; in experiment [5] it was 79%; in experiment [6], 76%. In addition, the figures for the residual activity in [7] and in experiment [8] were 79% and 113%, respectively.

For the origin of these results see ChEMBL document CHEMBL2218924, “A broad activity screen in support of a chemogenomic map for kinase signalling research and drug discovery” (Biochem J, 2013).
